{"source": "PubChem BioAssay", "note": "Activity calls are given as the source filed them. How the calls were made is not given here."}
{"molecular_target": "Pantothenate synthetase (Mycobacterium tuberculosis (strain ATCC 25618 / H37Rv)) (UniProt P9WIL5)", "sequence (P9WIL5 whole entry, looked up)": "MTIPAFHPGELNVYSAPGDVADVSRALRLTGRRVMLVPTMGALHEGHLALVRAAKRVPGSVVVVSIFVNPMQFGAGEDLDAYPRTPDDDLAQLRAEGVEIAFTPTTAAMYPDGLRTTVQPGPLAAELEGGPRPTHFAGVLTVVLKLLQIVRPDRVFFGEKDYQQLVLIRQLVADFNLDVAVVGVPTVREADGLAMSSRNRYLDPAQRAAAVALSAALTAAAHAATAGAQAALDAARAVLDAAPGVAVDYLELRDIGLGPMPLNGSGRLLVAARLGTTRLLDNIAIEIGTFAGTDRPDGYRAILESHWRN", "assay": "Recombinant Mtb pantothenate synthetase (PanC) inhibitors, coupled enzyme, confirmatory (AID 375);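 further: 0% = full reaction with vehicle and 100% = no enzyme background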", "conditions": "coupled enzyme assay; at 10 µM, hits give high values"}
{"molecule": "CCNc1nc(NC(C)C)nc(N(C#N)CCOc2ccc(Cl)cc2Cl)n1", "inhibition": "7% (inactive)"}
{"molecule": "O=C1C2CCCN2C(c2ccccc2)N1c1ccc(Cl)cc1", "note": "(centres undefined)", "inhibition": "1% (inactive)"}
{"molecule": "Cc1ccccc1Cn1nc(C)c(NC(=O)c2noc3c2CCc2ccccc2-3)c1C", "inhibition": "0% (inactive)"}
{"molecule": "O=C(C1CCN(S(=O)(=O)Cc2ccccc2)CC1)N1CCN(c2ncccn2)CC1", "inhibition": "0% (inactive)"}
{"molecule": "O=C(NCCN1CCOCC1)c1ccc(CS(=O)(=O)Cc2ccccc2F)o1", "inhibition": "2% (inactive)"}
{"molecule": "O=C(Nc1ccc(NC(=O)c2ccco2)nc1)c1cccnc1", "inhibition": "0% (inactive)"}
{"molecule": "CCCN(CCC)S(=O)(=O)c1ccc(C(=O)Nc2nnc(-c3cccc(OC)c3)o2)cc1", "inhibition": "6% (inactive)"}
{"molecule": "CC(=O)OCC(=O)[C@@]12OC3(CCCC3)O[C@@H]1C[C@H]1[C@@H]3CCC4=CC(=O)C=C[C@]4(C)[C@@]3(F)[C@@H](O)C[C@@]12C", "inhibition": "1% (inactive)"}
{"molecule": "COc1ccccc1N1CCN(C(=O)N2CCOCC2)CC1", "inhibition": "0% (inactive)"}
{"molecule": "CCCCNC(=O)c1nc2ncc(Br)cn2n1", "inhibition": "2% (inactive)"}
{"molecule": "Cc1ccc(Nc2cc(C)nc3ncnn23)c(Cl)c1", "inhibition": "0% (inactive)"}
{"molecule": "O=C(NCc1cccnc1)c1cccc(C(F)(F)F)c1", "inhibition": "1% (inactive)"}
{"molecule": "Cc1cc(=O)n2nc(N3CCCC(C(=O)N4CCc5ccccc54)C3)sc2n1", "note": "(centres undefined)", "inhibition": "4% (inactive)"}
{"molecule": "O=C(CSc1nc2ccsc2c(=O)n1NC(=O)c1ccccc1)Nc1nccs1", "inhibition": "0% (inactive)"}
{"molecule": "Fc1cccc2sc(N3CCOCC3)nc12", "inhibition": "1% (inactive)"}
{"molecule": "CCn1c(CSc2ncccn2)nnc1SCC(=O)N1c2ccccc2CC1C", "note": "(centres undefined)", "inhibition": "6% (inactive)"}
{"molecule": "COc1ccc(Cn2nnnc2CN2CCOCC2)cc1", "inhibition": "6% (inactive)"}
{"molecule": "CN(C)c1ccc(O)c2c1CC1CC3[C@@H](N(C)C)C(=O)C(C(N)=O)=C(O)[C@]3(O)C(=O)C1=C2O", "note": "(some centres undefined)", "inhibition": "0% (inactive)"}
{"molecule": "CC(C)Cn1c(N)c(C(=O)COC(=O)c2cc(-c3ccco3)nc3ccccc23)c(=O)n(C)c1=O", "inhibition": "7% (inactive)"}
{"molecule": "COC(=O)c1ccc(NC(=O)CN2C(=O)CSC2=O)cc1", "inhibition": "5% (inactive)"}
{"molecule": "COc1cccc(-c2noc(CCC(=O)NC3CCCCC3)n2)c1", "inhibition": "1% (inactive)"}
{"molecule": "CCOC(=O)N1CCN(C(=O)CCc2c(C)nc3c(c(C)nn3-c3ccc(C)c(C)c3)c2C)CC1", "inhibition": "0% (inactive)"}
{"molecule": "CN(Cc1ccccc1)Cc1c[nH]c2ccccc12", "inhibition": "0% (inactive)"}
{"molecule": "CCN(C(=O)c1cn(C)c(=O)c2cc(OC)c(OC)cc12)c1ccccc1C", "inhibition": "6% (inactive)"}
{"molecule": "C=CCOC(=O)CCC(=O)Nc1cc(OC)nc(OC)n1", "inhibition": "0% (inactive)"}
{"molecule": "O=C(Nc1ccccc1)c1ccc(NCC2CCCO2)c(S(=O)(=O)N2CCOCC2)c1", "note": "(centres undefined)", "inhibition": "0% (inactive)"}
{"molecule": "COC(=O)c1ccccc1NC(=O)Cn1ccnc1", "inhibition": "0% (inactive)"}
{"molecule": "O=C(CSc1nc(-c2ccco2)cc(C(F)(F)F)n1)NCCCn1ccnc1", "inhibition": "8% (inactive)"}
{"molecule": "Cc1ccc(CS(=O)(=O)CCC(=O)NCC2CCCO2)cc1", "note": "(centres undefined)", "inhibition": "0% (inactive)"}
{"molecule": "COc1ccc(CCNC(=O)COc2ccc(S(=O)(=O)N3CCOCC3)cc2)cc1", "inhibition": "6% (inactive)"}
{"molecule": "CN(C)CCCN1c2ccccc2CCc2ccc(Cl)cc21", "inhibition": "1% (inactive)"}
{"molecule": "Cc1noc(/C=C/N(C)C)c1S(=O)(=O)N1CCCC(C(=O)NCCC2=CCCCC2)C1", "note": "(centres undefined)", "inhibition": "0% (inactive)"}
{"molecule": "CCCCn1c(SCC(=O)NCc2ccccc2)nc2ccc(N3CCOCC3)cc2c1=O", "inhibition": "0% (inactive)"}
{"molecule": "Cc1cccc(NC(=O)CN(C)S(=O)(=O)c2ccccc2)n1", "inhibition": "7% (inactive)"}
{"molecule": "CC(=O)C1=C(O)C(=O)N(C2CCCCC2)C1c1ccccc1", "note": "(centres undefined)", "inhibition": "0% (inactive)"}
{"molecule": "CC1=C(C(=O)Nc2ccccc2)C(c2ccco2)C(C#N)=C(SCC(=O)Nc2cccc(C)c2C)N1", "note": "(centres undefined)", "inhibition": "1% (inactive)"}
{"molecule": "CCOC(=O)Cc1csc(NC(=O)CSc2nnc(C3CC3)n2C)n1", "inhibition": "3% (inactive)"}
{"molecule": "O=C(NCc1cccnc1)C1CCCN(S(=O)(=O)c2ccc(Cl)cc2)C1", "note": "(centres undefined)", "inhibition": "2% (inactive)"}
{"molecule": "CC(C(=O)N1CCc2ccccc21)N1CCc2ccccc2C1", "note": "(centres undefined)", "inhibition": "3% (inactive)"}
